# Screening results: PubChem BioAssay, The Scripps Research Institute Molecular Screening Center
# Most compounds without a hit are left out; they make up all but 0.9% or so of the library.
# SRC3 TRFRET art – counter-screen for PPARgamma SRC-3 recruitment agonists: TR-FRET artefact; PPARgamma/SRC-3 format; hits give high values; TR-FRET ratio at 8 µM; 99,000 tested, 0.39% active
# PPARg SRC-3 ag – PPARgamma-driven SRC-3 recruitment agonism; 200,000 tested, 0.26% active; biochemical PPARgamma/SRC-3 coactivator recruitment assay; AID 731; activation, % at 8 µM; P37231; in the data active means activation above about 23%;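 further: 0% = DMSO and 100% = reference agonist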
# Target sequence (P37231 whole entry, looked up): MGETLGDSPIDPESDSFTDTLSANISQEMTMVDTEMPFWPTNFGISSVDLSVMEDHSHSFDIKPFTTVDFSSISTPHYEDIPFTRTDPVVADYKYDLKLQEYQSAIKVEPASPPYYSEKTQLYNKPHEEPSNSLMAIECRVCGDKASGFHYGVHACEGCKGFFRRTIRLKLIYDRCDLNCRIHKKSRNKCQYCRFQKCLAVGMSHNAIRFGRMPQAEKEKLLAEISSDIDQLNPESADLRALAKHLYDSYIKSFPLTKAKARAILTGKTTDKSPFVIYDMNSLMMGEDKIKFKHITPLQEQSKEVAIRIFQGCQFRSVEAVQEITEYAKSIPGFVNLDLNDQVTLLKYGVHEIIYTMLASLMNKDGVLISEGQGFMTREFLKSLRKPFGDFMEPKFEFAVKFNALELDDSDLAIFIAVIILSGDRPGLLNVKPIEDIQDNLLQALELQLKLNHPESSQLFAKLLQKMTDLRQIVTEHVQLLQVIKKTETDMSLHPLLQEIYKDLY
# SRC1 TRFRET art – TR-FRET artefact, counter-screen to PPARgamma/SRC-1 agonist assay | TR-FRET ratio at 8 µM | AID 1051 | TR-FRET detection artefact counter-screen, emission ratio; hits give high values | 99,000 tested, 0.34% active; in the data active means TR-FRET ratio above about 2300
# PPARg SRC-2 ag – promotes SRC-2 coactivator recruitment by human PPARgamma. P37231. PPARgamma LBD-SRC-2 recruitment, biochemical. activation, % at 8 µM. 200,000 tested, 0.34% active. AID 1032; in the data active means activation above about 22%;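 further: 0% = vehicle and 100% = reference agonist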
# PPARg SRC1 recr – agonists of human PPARgamma SRC-1 coactivator recruitment | P37231 | 200,000 tested, 0.41% active | activation, % at 8 µM | PPARgamma-SRC-1 coactivator recruitment biochemical assay; in the data active means activation above about 19%;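 further: 0% = DMSO and 100% = reference agonist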
# TR-FRET SRC-2 ct – TR-FRET artefact, counter-screen to PPARgamma/SRC-2 agonist assay; hits give high values; TR-FRET ratio at 8 µM; 200,000 tested, 0.4% active
# * hit, by the source's call; . = not tested or not shown. Unless noted, no stated cut-off is given here; in the data, active means TR-FRET ratio above about 2000; inactive means the rest.
SMILES,SRC3 TRFRET art,PPARg SRC-3 ag,SRC1 TRFRET art,PPARg SRC-2 ag,PPARg SRC1 recr,TR-FRET SRC-2 ct
COc1cccc(Sc2ccccc2/C=N/NC(N)=O)c1,1338,0,1813,-1,4,1683
COc1ccc(C2CC(c3ccc(Br)cc3)=NN2C(=O)CSC2=NCCS2)cc1 (stereo not given),2257*,5,1958,9,-8,1826
Cc1ccc(S(=O)(=O)CC(=O)c2cc(C)c(O)c(C)c2)cc1,1496,3,2154,-3,-3,1524
Cc1ccc(NC(=O)CN(C)C(=S)NC2CC2)cc1,1529,2,2119,6,26*,1539
Cc1ccc(CSc2nc3c(cc2C#N)CCC3)cc1,.,1,.,-4,30*,1460
CCCc1nc2ccccc2c(=O)n1-c1ccc(C(=O)OCC)cc1,1683,4,1899,10,-2,1899
O=S(=O)(c1ccc(N2CCN(S(=O)(=O)c3ccc4c(c3)OCCO4)CC2)nc1)N1CCCC1,.,34*,.,12,18,2273*
COc1cc(NC(=O)CSc2nc(C)c(C)c(C)n2)cc(OC)c1,1535,-1,1657,3,12,1521
CCC1CCCCN1C(=O)CSc1nc(N)cc(N)n1 (stereo not given),1654,1,1816,0,0,1990*
COc1cccc(N/C(N)=N/c2nc(CSc3ccccn3)cc(=O)[nH]2)c1,1524,3,1915,1,6,1675
NS(=O)(=O)c1ccc(CCNC(=O)c2cccc([N+](=O)[O-])c2)cc1,1700,-1,1870,2,0,1592
CC(=O)N1CCN(c2ccc(NC(=O)/C=C/c3ccccc3)cc2)CC1,1652,5,2020,24*,9,1649
CCOC(=O)c1nn(-c2ccc(Cl)cc2)c2nc(-c3ccc(C)cc3)c(C#N)c(=O)n12,.,52*,.,0,8,1733
CCc1cc2c(=O)c(-c3nc(C)cs3)coc2cc1OC(C)C(=O)NCCO (stereo not given),1621,3,5866*,25*,138*,2120*
CNC(=S)N1N=C(c2ccccc2)CC1c1ccc(OC)c(OC)c1 (stereo not given),1736,7,2320*,15,16,1694
CCOC(=O)c1ccc2c(c1)n(CC)c(C)[n+]2CC,1660,6,1873,10,7,1523
O=C(Nc1cccc(S(=O)(=O)NC2=NCCCCC2)c1)c1cc(-c2ccc(Cl)cc2)nc2ccccc12,2132*,4,2062,9,0,1927
O=C(Nc1nc(-c2ccc(S(=O)(=O)N3CCOCC3)cc2)cs1)c1ccccc1,.,10,.,-1,11,2397*
CCCCc1ccc(C2C(C#N)=C(N)SC(N)=C2C#N)s1,.,8,.,4,21*,1742
Fc1ccc(CSc2ncnc3c2oc2ccccc23)cc1,1683,10,2218,10,15,1720
Cn1cccc1-c1nc2ccc(NC(=O)c3ccccc3)cc2[nH]1,.,7,.,26*,1,1614
NS(=O)(=O)c1ccc(CCNC(=O)c2cc(-c3ccccc3)nc3ccccc23)cc1,1586,0,1708,-1,-1,1481
N/C(=N\OC(=O)COc1ccc2ccccc2c1Br)c1cccnc1,1766,7,2331*,14,4,1797
CCCC1O[C@@H]2C[C@H]3[C@@H]4CCC5=CC(=O)C=C[C@]5(C)[C@H]4[C@@H](O)C[C@]3(C)[C@]2(C(=O)CO)O1 (stereo not given in full),1556,7,1864,6,2,1649
CCN(CC)C(=O)c1cn(CCC#N)nc1-c1ccc2c(c1)OCCO2,1364,3,2134,5,12,1582
SMILES,SRC3 TRFRET art,PPARg SRC-3 ag,SRC1 TRFRET art,PPARg SRC-2 ag,PPARg SRC1 recr,TR-FRET SRC-2 ct
C/C(=N\N=C1\NC(=O)CC(C(=O)O)S1)c1ccc(F)cc1 (stereo not given),1450,2,2658*,-6,16,1531
N#CC1(C#N)[C@@H](C(=O)C23CC4CC(CC(C4)C2)C3)C12CCOCC2,1655,4,1669,-4,0,1721
COc1ccc(CNC(=O)CCSCc2cccc(Cl)c2)c(OC)c1,1697,2,1697,2,1,1691
O=C1CCCN1CCNC(=S)Nc1ccccc1,.,11,.,0,1,1426
CCOC(=O)C1C(=O)NC(SC)=C(C#N)C1c1ccccc1F (stereo not given),1639,1,1865,5,10,1568
O=C(CSc1nc2ccccc2o1)Nc1nc2ccccc2s1,.,8,.,7,2,1507
c1ccc(CSc2ncnc3c2oc2ccccc23)cc1,.,84*,.,62*,59*,2898*
O=C(Nc1ccccc1-c1nc2ccccc2s1)c1cccnc1,1465,2,1745,6,0,4568*
CC(C)C(=O)N1C2CCC1CC(O)(c1ccc(F)cc1)C2 (stereo not given),.,48*,.,-4,-1,1527
CN(C)c1ccnc(Nc2ccc(O)cc2)c1C#N,1547,0,1510,0,-2,1478
COC(=O)c1c(NC(=S)Nc2ccc(C(=O)N3CCOCC3)cc2)sc2c1CCC2,2231*,9,2132,13,18,1929
CCCCOC(=O)N/N=C/C=C/c1ccccc1,1739,6,2344*,-1,11,1669
CCc1nc(SCc2ccc(F)cc2)[nH]c(=O)c1C#N,.,0,.,57*,-2,2794*
CCn1c(CNc2ccc(Cl)cc2)nnc1SCC#N,1663,2,1912,5,-2,1532
COc1ccc(Nc2nc(S(=O)(=O)c3ccc(C)cc3)c(Cl)s2)cc1,1860,23*,2100,3,6,1709
O=C(Cc1ccccc1)NCc1ccc2c(c1)OCO2,.,-6,.,-1,0,1270
CC(=O)C1=C(C)NC(SCC(=O)c2ccc(-c3ccccc3)cc2)=C(C#N)C1c1cccnc1 (stereo not given),.,2,.,13,6,2094*
Cc1cccn2c(=O)c3cc(C(=O)NCCN4CCOCC4)c(=N)n(CCc4ccccc4)c3nc12,.,28*,.,6,7,1506
COC(=O)c1c(C(=O)OC)c2cc(C)ccn2c1Cl,.,3,.,9,6,1615
Cc1c(Nc2scc(-c3ccccc3)[n+]2-c2ccccc2)c(=O)n(-c2ccccc2)n1C,1624,-5,1586,-4,-2,1361
CC1(C)Cc2c(C#N)c(SCC(=O)c3ccccc3)nc(N3CCOCC3)c2CS1,.,2,.,7,8,2038*
O=C(Nc1ccncc1)c1cncc(Br)c1,.,19,.,5,12,1683
CC(OC(=O)c1cc2sccc2n1C)C(=O)NCc1cccs1 (stereo not given),.,8,.,1,24*,1517
